Consider six molecules from PubChem BioAssay.

One assay deals with Albumin (Bos taurus) (UniProt P02769). Nature of the assay: bovine serum albumin binders on microarray, profiling panel, artefact control for SMM control protein annotation, biochemical, small-molecule microarray, Alexa647 label, 635/667 nm fluorescence (AID 1118).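 Further: score merges 667 nm emission intensity and signal-to-noise per printed compound spot.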 Particulars: BSA-A647 binding, fluorescence 635 nm, higher = more signal.
Chain of Albumin (Bos taurus) (P02769 whole entry, looked up): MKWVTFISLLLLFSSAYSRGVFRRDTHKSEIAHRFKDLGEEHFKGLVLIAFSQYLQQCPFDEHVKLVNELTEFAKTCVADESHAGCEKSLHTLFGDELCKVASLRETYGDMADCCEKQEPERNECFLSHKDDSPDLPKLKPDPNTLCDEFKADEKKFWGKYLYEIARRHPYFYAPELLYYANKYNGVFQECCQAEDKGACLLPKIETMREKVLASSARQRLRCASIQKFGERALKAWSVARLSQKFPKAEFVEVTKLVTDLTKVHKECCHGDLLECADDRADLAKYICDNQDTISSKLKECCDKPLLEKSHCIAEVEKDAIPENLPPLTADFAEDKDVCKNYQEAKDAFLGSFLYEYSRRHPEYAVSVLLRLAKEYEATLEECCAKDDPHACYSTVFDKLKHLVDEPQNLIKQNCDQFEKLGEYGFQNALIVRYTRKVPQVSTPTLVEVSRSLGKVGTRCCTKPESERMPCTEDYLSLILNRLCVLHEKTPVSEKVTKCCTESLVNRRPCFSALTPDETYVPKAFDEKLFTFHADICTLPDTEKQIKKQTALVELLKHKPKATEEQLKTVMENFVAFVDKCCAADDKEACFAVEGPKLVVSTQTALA
Assay [1] in a line: small-molecule microarray binders of probe aXIP, primary screen, biochemical, NeuroSMM set, 635/667 nm fluorescence (AID 1119).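 Further: probe is the protein aXip251-270 applied at 1 µg/mL to compound-printed slides; binding of probe to printed compounds measured as 667 nm fluorescence plus signal to noise.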 The settings on record: higher = more signal, called active from +8 up or from −8 down.
The nature of assay [2]: small-molecule binders of probe aNOTCH3, primary screen, biochemical, small-molecule microarray, 635/667 nm fluorescence (AID 1120).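 Further: probe is a biotin-tagged antibody raised against NOTCH3 rather than NOTCH3 protein; score merges spot fluorescence near 667 nm with spot signal to noise.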 Particulars: higher = more signal.
The nature of assay [3]: small-molecule binders of probe aNOTCH2, primary screen, biochemical, small-molecule microarray, 635/667 nm fluorescence (AID 1121).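 Further: score merges feature fluorescence read at 667 nm with its signal to noise.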 Particulars: higher = more signal.
Assay [4] has as its target Carbonic anhydrase 2 (Homo sapiens) (UniProt P00918). Nature of the assay: CAII small-molecule binders, profiling panel, biochemical, small-molecule microarray, Alexa647-labelled CAII (AID 1122). Particulars: CAII-A647 binding fluorescence, higher = more signal.
Assay [5] can be described thus: COS7 lysate on small-molecule microarray, probe aHis, 635 nm (AID 1123).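 Further: z-score combines 667nm fluorescence intensity with signal-to-noise per printed compound spot.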 Particulars: COS7 cell lysate, fluorescence, higher = more signal.
A short description of assay [6]: compound binding in COS7 lysate, probe aLAP1, primary screen, cell lysate, small-molecule microarray (AID 1124).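 Further: lysate comes from COS7 cells expressing LAP1 and is applied at 0.3 µg/mL; score merges spot fluorescence near 667 nm with signal-to-noise over triplicate slides.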 The settings on record: probe aLAP1, fluorescence, higher = more signal.
The test system of a further assay is Sam68 (KHDRBS1). Nature of the assay: Sam68 small-molecule binders, primary screen, biochemical, small-molecule microarray, 635 nm fluorescence (AID 1125).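 Further: score merges 667 nm channel intensity with signal to noise over triplicate slides.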 The settings on record: small-molecule microarray binding, higher = more signal.
Assay [7] relates to Chordin-like protein 2 (CHRDL2). Nature of the assay: CHRDL2 small-molecule binders, primary screen, biochemical, small-molecule microarray, 635 nm fluorescence (AID 1126).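 Further: printed compound slides probed with Chrdl2 protein at 4 µg/mL for 1 h at 4 C; score merges 667 nm emission intensity with signal to noise over three replicate slides.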 The settings on record: small-molecule microarray binding, fluorescence 635 nm; higher = more signal.
For assay [8], the target named is Concanavalin-A (Canavalia ensiformis) (UniProt P02866). In words: ConA small-molecule binders, primary screen, artefact control for SMM control protein annotation, biochemical, small-molecule microarray, Alexa647 label, 635 nm (AID 1127).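 Further: z combines 667 nm emission intensity with signal-to-noise across three replicate slides.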 The settings on record: ConA-A647 binding fluorescence, higher = more signal.
Chain of Concanavalin-A (Canavalia ensiformis) (P02866 whole entry, looked up): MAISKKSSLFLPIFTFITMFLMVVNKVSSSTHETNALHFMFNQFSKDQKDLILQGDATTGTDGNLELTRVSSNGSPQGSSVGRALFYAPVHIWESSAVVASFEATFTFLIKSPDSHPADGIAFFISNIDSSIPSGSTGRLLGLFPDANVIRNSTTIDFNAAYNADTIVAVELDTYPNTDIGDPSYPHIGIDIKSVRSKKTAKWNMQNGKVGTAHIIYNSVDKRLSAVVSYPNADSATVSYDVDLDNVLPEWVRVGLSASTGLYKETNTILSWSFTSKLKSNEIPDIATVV
Assay [9] is described as follows: anti-His antibody binders, primary screen, artefact control for SMM control protein annotation, biochemical, small-molecule microarray, 635 nm fluorescence (AID 1128).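 Further: score merges feature fluorescence with signal-to-noise for each printed compound spot.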 Particulars: anti-His Alexa647 antibody binding, higher = more signal.
The subject of assay [10] is Human papillomavirus type 1a E7 protein (residues 1-88). Nature of the assay: HPV1a E7 small-molecule binders, primary screen, biochemical, small-molecule microarray, residues 1-88, 635 nm (AID 1129). Particulars: small-molecule microarray binding, fluorescence 635 nm; higher = more signal.
Assay [11] deals with Focal adhesion kinase 1 (Homo sapiens) (UniProt Q05397). Nature of the assay: small-molecule microarray binders of FAK, primary screen, biochemical, 635/667 nm fluorescence, BSA, DTT (AID 1130).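 Further: composite of spot emission at 667 nm and signal to noise over triplicate slides.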 The settings on record: PTK2 binding, 635 nm fluorescence, higher = more signal.
Chain of Focal adhesion kinase 1 (Homo sapiens) (Q05397 whole entry, looked up): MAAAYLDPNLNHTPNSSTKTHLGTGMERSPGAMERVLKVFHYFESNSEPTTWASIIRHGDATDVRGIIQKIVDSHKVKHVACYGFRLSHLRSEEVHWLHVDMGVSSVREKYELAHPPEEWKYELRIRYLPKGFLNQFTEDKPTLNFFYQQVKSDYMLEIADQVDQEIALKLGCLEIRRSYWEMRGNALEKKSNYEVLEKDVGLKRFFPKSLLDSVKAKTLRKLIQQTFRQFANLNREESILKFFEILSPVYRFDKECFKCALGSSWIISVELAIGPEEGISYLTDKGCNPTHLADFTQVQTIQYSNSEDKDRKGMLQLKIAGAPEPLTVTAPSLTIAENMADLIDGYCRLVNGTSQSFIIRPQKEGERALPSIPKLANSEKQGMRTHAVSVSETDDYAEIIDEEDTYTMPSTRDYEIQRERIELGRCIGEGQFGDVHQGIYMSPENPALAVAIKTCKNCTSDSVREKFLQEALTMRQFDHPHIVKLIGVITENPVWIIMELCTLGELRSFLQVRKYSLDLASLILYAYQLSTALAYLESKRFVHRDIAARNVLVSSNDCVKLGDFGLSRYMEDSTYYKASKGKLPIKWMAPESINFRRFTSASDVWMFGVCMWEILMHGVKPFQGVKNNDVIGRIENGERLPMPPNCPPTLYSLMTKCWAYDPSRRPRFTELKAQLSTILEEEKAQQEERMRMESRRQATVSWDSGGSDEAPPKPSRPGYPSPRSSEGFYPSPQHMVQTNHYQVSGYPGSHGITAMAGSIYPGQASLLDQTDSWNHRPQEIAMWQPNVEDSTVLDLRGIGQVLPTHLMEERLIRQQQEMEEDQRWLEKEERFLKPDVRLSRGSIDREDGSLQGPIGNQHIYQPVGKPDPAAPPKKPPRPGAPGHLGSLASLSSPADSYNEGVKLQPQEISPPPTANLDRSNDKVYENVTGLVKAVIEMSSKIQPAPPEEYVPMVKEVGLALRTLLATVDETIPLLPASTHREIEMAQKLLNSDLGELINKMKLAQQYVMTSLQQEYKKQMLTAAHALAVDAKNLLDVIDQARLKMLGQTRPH
Assay [12] has as its system Fibrinogen (Alexa647-labelled). Nature of the assay: fibrinogen binders on compound microarrays, profiling panel, artefact control for SMM control-protein annotation, biochemical, small-molecule microarray, 635/667 nm fluorescence (AID 1131).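 Further: z-score merges 667 nm fluorescence with per-spot signal-to-noise over triplicate slides.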 Particulars: fibrinogen-A647 binding fluorescence, higher = more signal.
Assay [13] has as its target Follistatin (Homo sapiens) (UniProt P19883). In words: follistatin binders on small-molecule microarrays, primary screen, biochemical, small-molecule microarray, 635/667 nm fluorescence (AID 1132). Particulars: FST binding, 635 nm fluorescence, higher = more signal.
The target in assay [14] is Fibroblast growth factor 2 (Homo sapiens) (UniProt P09038). Nature of the assay: FGF2 binders on small-molecule microarrays, primary screen, biochemical, small-molecule microarray, 635/667 nm fluorescence (AID 1133). The settings on record: small-molecule microarray binding, FGF2, fluorescence 635/667; higher = more signal.
Chain of Fibroblast growth factor 2 (Homo sapiens) (P09038 whole entry, looked up): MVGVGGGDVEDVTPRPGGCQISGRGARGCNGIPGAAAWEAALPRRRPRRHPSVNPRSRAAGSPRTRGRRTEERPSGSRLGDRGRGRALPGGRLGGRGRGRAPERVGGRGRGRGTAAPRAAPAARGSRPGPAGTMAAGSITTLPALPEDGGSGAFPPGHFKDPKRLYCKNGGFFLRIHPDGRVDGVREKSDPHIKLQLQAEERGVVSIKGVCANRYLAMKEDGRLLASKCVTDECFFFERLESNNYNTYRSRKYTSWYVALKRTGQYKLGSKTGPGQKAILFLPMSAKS
Assay [15] in a line: mitochondrial membrane potential change in A549 cells, profiling panel, cell-based, JC-1 fluorescence, basal, 24 h, 100 nL (AID 1138).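 Further: A549 lung adenocarcinoma cells under basal conditions with no added stimulus; test concentration not given here.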 The settings on record: higher = more signal.
The subject of a further assay is Lefty1. Nature of the assay: Lefty1 binders on small-molecule microarrays, primary screen, biochemical, small-molecule microarray, 635/667 nm fluorescence (AID 1139). The settings on record: small-molecule microarray binding, fluorescence 635/667; higher = more signal.
Assay [16] concerns wheat germ agglutinin (Triticum aestivum), Alexa647-labelled. Nature of the assay: wheat germ agglutinin binders on compound microarrays, profiling panel, artefact control for SMM control-protein annotation, biochemical, small-molecule microarray, 635/667 nm fluorescence (AID 1140).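 Further: score merges 667 nm feature emission with signal to noise over triplicate slides.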 Particulars: WGA-A647 binding, 635 nm fluorescence, higher = more signal.
Assay [17] addresses Luciferin 4-monooxygenase (Photinus pyralis) (UniProt P08659). In words: firefly luciferase enzyme inhibitors, primary screen, biochemical, luminescence, purified enzyme, 2006 set (AID 1141).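 Further: cell-free assay with purified firefly luciferase at 100 ng per well in PBS; test concentration not given here.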 Particulars: SteadyGlo luminescence, 30 min, higher = more signal, called active from +8 up or from −8 down.

The structures appear in SMILES notation. Calls of active or inactive are those of the source.

Chain of Follistatin (Homo sapiens) (P19883 whole entry, looked up): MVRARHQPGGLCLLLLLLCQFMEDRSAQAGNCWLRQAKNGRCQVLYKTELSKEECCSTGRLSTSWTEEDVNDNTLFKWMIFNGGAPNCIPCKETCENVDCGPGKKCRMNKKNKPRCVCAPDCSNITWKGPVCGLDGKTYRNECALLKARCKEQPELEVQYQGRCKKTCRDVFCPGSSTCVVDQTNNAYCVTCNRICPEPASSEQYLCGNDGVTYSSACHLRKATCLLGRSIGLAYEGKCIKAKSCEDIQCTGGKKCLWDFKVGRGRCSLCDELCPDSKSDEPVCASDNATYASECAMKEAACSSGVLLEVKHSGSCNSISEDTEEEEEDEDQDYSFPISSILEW
Chain of Luciferin 4-monooxygenase (Photinus pyralis) (P08659 whole entry, looked up): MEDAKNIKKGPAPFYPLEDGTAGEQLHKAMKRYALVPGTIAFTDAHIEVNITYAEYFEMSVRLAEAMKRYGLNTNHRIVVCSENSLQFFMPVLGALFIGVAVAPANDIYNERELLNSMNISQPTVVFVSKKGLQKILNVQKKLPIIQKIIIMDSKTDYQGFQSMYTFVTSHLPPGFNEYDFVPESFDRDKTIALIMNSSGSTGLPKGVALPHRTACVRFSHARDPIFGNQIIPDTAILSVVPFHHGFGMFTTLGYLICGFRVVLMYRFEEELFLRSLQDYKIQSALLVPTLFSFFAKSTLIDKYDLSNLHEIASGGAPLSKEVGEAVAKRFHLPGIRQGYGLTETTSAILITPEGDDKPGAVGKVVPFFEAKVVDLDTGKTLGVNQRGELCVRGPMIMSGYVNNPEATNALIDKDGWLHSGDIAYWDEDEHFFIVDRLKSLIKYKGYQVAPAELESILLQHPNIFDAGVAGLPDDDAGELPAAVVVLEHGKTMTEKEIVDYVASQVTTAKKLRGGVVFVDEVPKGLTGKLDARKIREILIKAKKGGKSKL

With `C/C=C\[C@@H](NCc1ccccc1Br)[C@@H](O)Cc1ccccc1`, the composite z-score was 0.099 with Albumin (Bos taurus); -0.221 in assay [2]; -0.13 in assay [3]; -0.263 in assay [4]; -0.103 in assay [5]; -0.0543 in assay [6]. For the same molecule, the composite z-score is -0.636 in the assay on Sam68 (KHDRBS1); -1.02 in assay [7]; -0.342 in assay [8]; -0.13 in assay [9]; -0.469 in assay [10]; -0.119 in assay [11]. The composite z-score in assay [12] was -0.641; in assay [13], -0.604; in assay [14], -1.4; in the assay with Lefty1 it was -0.972; in assay [16], -0.819. Moreover, the composite Z-score in assay [1] is 0.168 (inactive). Moreover, the values for the z-score in [15] and in [17] were -1.4 and 0.979 (inactive), respectively.
For `CCc1cc2c(nc1CC)CCN(CCC(C)=NOC[C@@H](O)[C@H]1O[C@@H]3OC(C)(C)O[C@@H]3[C@H]1O)C2`, the composite z-score was 0.424 in the assay with Albumin (Bos taurus); -0.0111 in assay [2]; -0.0891 in assay [3]; 0.213 in assay [4]; 0.421 in [5]; -0.0959 in [6]. In addition, the composite z-score with Sam68 (KHDRBS1) was 0.398; in [7], 0.382; in [8], 0.971; in assay [9], 0.29; in assay [10], -0.0321; in assay [11], -0.113. The composite z-score in assay [12] was found to be 0.572; in [13] it was 0.187; in assay [14] it was 0.106; with Lefty1, 0.446; in [16] it was 0.878. Besides, the composite Z-score in assay [1] is 0.386 (inactive). Moreover, the z-score is 0.489 in assay [15] and -0.0353 (inactive) in [17].
In the case of `COC(=O)[C@@]1(Cc2ccc(OC)cc2)[C@H]2c3cc(C(=O)N4CCCC4)n(Cc4cc(F)c(F)c(F)c4)c3C[C@H]2CN1C(=O)c1ccccc1`, the composite z-score with Albumin (Bos taurus) was found to be 1.04; in assay [2], 1.69; in [3], 0.882; in assay [4], 0.765; in assay [5], 3.06; in [6], 1. The composite z-score is 1.3 with Sam68 (KHDRBS1); -0.593 in [7]; 1.21 in assay [8]; 2.21 in [9]; 1.26 in assay [10]; 0.59 in assay [11]. The composite z-score in [12] was 1.02; in [13], 1.19; in assay [14], -0.149; in the assay with Lefty1, -0.551; in assay [16], 1.31. Also, in [1], the composite Z-score was 0.188 (inactive). For the same molecule, the z-score in assay [15] is 0.649; in [17] it was 1.95 (inactive).
`CN1C(=O)C2C=CC(C(O)c3ccc(I)cc3)N(NC(=O)OC(C)(C)C)C2C1=O` (stereo not given): the composite z-score with Albumin (Bos taurus) was 0.825; in [2] it was 0.435; in assay [3], 0.17; in assay [4] it was 0.719; in [5], 2.18; in [6], 0.555. Besides, the composite z-score was 1.31 with Sam68 (KHDRBS1); -0.294 in [7]; 0.898 in assay [8]; 0.131 in [9]; 1.25 in assay [10]; 0.739 in assay [11]. The composite z-score in assay [12] is 0.974; in [13] it was 0.669; in [14] it was -0.0956; in the assay with Lefty1, -0.119; in [16], 0.743. For the same molecule, in assay [1], the composite Z-score is -0.252 (inactive). In addition, the z-score was -0.317 in [15] and 0.607 (inactive) in [17].
With `CC=CC1=C(CO)[C@H](O)[C@H]2O[C@H]2[C@H]1O`, the composite z-score with Albumin (Bos taurus) is -0.15; in assay [2], -0.113; in assay [3], -0.146; in assay [4] it was -0.173; in assay [5], -0.188; in assay [6], -0.182. The composite z-score in the assay with Sam68 (KHDRBS1) is 0.278; in assay [7], 1.09; in [8], 0.291; in [9], 0.189; in [10] it was 0.277; in [11], -0.0741. The composite z-score in [12] was -0.0409; in assay [13] it was 0.589; in assay [14], 1.06; in the assay with Lefty1, 0.871; in assay [16] it was -0.191. Moreover, the composite Z-score in [1] was 0.0448 (inactive). Besides, the figures for the z-score in [15] and in [17] were -0.565 and -0.115 (inactive), respectively.
As for `COC(=O)[C@H]1COC(c2ccc(OCCCO)cc2)=N1`, the composite z-score with Albumin (Bos taurus) was 0.543; in assay [2], -0.16; in assay [3] it was -0.0942; in assay [4], 0.523; in [5] it was 2.38; in assay [6], 0.984. The composite z-score in the assay on Sam68 (KHDRBS1) is -1.08; in assay [7] it was -0.0157; in [8] it was -0.588; in [9] it was -0.748; in assay [10], -0.877; in assay [11], -0.57. In addition, the composite z-score in [12] was -4.27; in [13] it was 0.267; in [14], 1.14; in the assay on Lefty1, -0.878; in assay [16], 0.177. Besides, the composite Z-score in [1] was 0.0182 (inactive). The z-score in [15] was -0.765; in assay [17] it was -21.6 (active).
